Test results published in PubChem BioAssay (NCATS).
Inconclusive results are not listed. A call without a number means that no potency is given here. Active and inactive are the calls of the source. The call rests on the fitted dose curve; in most records, active means well fitted curve in the direction sought with a large enough effect; inconclusive means small, poorly fitted or top-dose-only effect, or another doubt; inactive means no such curve, though single readings can be large; an effect the other way counts as inactive or inconclusive.

Biological target: Voltage-gated inwardly rectifying potassium channel KCNH2 (Homo sapiens) (UniProt Q12809)
Sequence (Q12809 whole entry, looked up): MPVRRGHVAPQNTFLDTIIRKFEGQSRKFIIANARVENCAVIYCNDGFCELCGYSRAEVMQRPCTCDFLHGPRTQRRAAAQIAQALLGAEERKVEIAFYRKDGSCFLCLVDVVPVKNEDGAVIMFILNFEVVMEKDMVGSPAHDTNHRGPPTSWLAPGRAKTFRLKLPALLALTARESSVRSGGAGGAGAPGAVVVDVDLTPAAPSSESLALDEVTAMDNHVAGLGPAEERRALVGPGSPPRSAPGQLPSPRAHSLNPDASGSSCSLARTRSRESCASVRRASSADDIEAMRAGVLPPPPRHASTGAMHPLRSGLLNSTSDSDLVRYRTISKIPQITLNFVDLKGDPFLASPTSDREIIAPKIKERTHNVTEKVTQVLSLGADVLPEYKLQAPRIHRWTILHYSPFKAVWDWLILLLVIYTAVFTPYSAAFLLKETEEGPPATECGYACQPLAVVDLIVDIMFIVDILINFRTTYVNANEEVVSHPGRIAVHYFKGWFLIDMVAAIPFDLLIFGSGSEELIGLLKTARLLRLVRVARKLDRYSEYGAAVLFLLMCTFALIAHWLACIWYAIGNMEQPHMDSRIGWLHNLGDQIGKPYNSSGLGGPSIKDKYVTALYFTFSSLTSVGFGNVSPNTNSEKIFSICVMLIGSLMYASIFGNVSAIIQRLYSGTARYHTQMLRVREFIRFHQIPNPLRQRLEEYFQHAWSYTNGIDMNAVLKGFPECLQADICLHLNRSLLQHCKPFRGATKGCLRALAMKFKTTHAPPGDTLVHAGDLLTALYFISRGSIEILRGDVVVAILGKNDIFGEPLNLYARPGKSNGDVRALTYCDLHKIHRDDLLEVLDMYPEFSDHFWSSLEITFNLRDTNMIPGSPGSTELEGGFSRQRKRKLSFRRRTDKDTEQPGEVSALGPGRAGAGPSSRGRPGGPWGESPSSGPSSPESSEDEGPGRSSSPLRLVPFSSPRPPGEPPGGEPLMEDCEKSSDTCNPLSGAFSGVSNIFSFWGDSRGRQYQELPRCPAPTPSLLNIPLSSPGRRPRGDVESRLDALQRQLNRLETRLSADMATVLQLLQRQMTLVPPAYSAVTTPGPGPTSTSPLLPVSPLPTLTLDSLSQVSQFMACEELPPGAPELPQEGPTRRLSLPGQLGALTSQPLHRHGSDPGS
Assay: qHTS Assay for Small Molecule Inhibitors of the Human hERG Channel Activity (AID 588834);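 further: lower thallium flux fluorescence means stronger hERG block; nearly all actives have a fitted effect of over 50% in size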; further: potency means the concentration at half of the fitted maximal effect
Details: U2OS BacMam hERG, FluxOR thallium flux fluorescence; series mostly up to 46.1 µM
Outline: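 Step 1: BacMam hERG transduction of U2OS, 4 hrs RT. Step 2: overnight 37 °C, plate 2000 cells/well, 4 hr. Step 3: FluxOR load, compound 10 min, stimulate, read fluorescence.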
For `Cc1ccc2nc(N)[nH]c(=O)c2c1Sc1ccncc1`, the Potency was “inactive”. In the case of `CC1=C(C/C=C(\C)CCC[C@H](C)CCC[C@H](C)CCCC(C)C)C(=O)c2ccccc2C1=O`, the Potency is reported as “inactive”. With `C=CCn1c(=O)n([C@@H]2O[C@H](CO)[C@@H](O)[C@H]2O)c2nc(N)[nH]c(=O)c21` the Potency was “inactive”. With `Cc1ncc([N+](=O)[O-])n1CC(O)CCl` (configuration not stated) the Potency was “inactive”. In the case of `C/C(=C(\CCOP(=O)(O)O)SC(=O)c1ccccc1)N(C=O)Cc1cnc(C)nc1N`, the Potency is reported as “inactive”. With `[O-][n+]1cccc(CO)c1` the Potency was “inactive”. In the case of `CC(=O)O[C@@]12CO[C@@H]1C[C@H](O)[C@@]1(C)C(=O)[C@H](O)C3=C(C)[C@@H](OC(=O)[C@H](O)[C@@H](NC(=O)OC(C)(C)C)c4ccccc4)C[C@@](O)([C@@H](OC(=O)c4ccccc4)[C@H]21)C3(C)C`, the Potency is reported as “inactive”. In the case of `OC[C@H]1O[C@@H](O[C@@H]2[C@@H](CO)O[C@](O)(CO)[C@H]2O)[C@H](O)[C@@H](O)[C@H]1O`, the Potency is reported as “inactive”. With `CC1(C)Oc2ccc(C#N)cc2[C@@H](N2CCCC2=O)[C@@H]1O` the Potency was “inactive”. In the case of `CC1CC(OC(=O)C(O)c2ccccc2)CC(C)(C)N1C` (configuration not stated), the Potency is reported as “inactive”. With `CCN(CC)C(=O)Nc1ccc(OCC(O)CNC(C)(C)C)c(C(C)=O)c1` (configuration not stated) the Potency was “inactive”. For `CN(C)CCCO[C@@H]1[C@H]2OC(C)(C)O[C@H]2O[C@@H]1C(O)CO` (some centres not stated), the Potency was “inactive”. With `CC[N+](CC)(CC)CCOc1ccc(/C=C/c2ccccc2)cc1` the Potency was 14.1 µM (active). For `N[C@H]1C(O)O[C@H](CO)[C@@H](O)[C@@H]1O` (some centres not stated), the Potency was “inactive”. With `CC1(C)S[C@@H]2[C@H](NC(=O)Cc3ccccc3)C(=O)N2[C@H]1C(=O)O` (tested in a mixture with another compound) the Potency was “inactive”. For `CN(N=O)C(=O)N[C@@H]1[C@@H](O)[C@H](O)[C@@H](CO)O[C@@H]1O`, the Potency was “inactive”. For `Cc1cc(O)cc2c1O[C@](C)(CCC[C@H](C)CCC[C@H](C)CCCC(C)C)CC2`, the Potency was “inactive”. For `NC(=O)c1ncn([C@@H]2O[C@H](CO)[C@@H](O)[C@H]2O)c1N`, the Potency was “inactive”. For `OCC(CO)N[C@H]1C[C@](O)(CO)[C@@H](O)[C@H](O)[C@H]1O`, the Potency was “inactive”. In the case of `C[C@H]1O[C@H](O[C@H]2[C@H](O)[C@@H](O)[C@@H](O[C@H]3[C@H](O)[C@@H](O)[C@H](O)O[C@@H]3CO)O[C@@H]2CO)[C@H](O)[C@@H](O)[C@@H]1N[C@H]1C=C(CO)[C@@H](O)[C@H](O)[C@H]1O`, the Potency is reported as “inactive”. With `COc1ccc2cc1Oc1cc3c(cc1OC)CC[N+](C)(C)[C@H]3Cc1ccc(cc1)Oc1c(OC)c(OC)cc3c1[C@@H](C2)[N+](C)(C)CC3` the Potency was “inactive”.

Biological target: Luciferin 4-monooxygenase (Photinus pyralis) (UniProt P08659)
Sequence (P08659 whole entry, looked up): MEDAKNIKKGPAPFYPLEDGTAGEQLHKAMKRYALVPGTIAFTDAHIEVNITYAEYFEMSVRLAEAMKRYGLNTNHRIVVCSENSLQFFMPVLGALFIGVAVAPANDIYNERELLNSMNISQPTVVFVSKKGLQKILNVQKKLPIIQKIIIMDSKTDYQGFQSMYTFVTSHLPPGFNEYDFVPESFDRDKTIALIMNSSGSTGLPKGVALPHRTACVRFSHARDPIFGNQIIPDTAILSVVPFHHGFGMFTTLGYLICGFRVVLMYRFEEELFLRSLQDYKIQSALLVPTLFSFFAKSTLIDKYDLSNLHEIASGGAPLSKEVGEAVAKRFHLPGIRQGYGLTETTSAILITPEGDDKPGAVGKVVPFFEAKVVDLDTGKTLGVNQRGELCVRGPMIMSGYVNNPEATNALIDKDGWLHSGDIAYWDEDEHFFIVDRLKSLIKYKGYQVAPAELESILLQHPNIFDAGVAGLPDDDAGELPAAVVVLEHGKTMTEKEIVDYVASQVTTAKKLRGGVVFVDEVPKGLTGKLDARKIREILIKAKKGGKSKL
Assay: Biochemical firefly luciferase enzyme assay for NPC (AID 624030);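 further: purified P. pyralis luciferase at 10 nM with luciferin and ATP substrate; nearly all actives have a fitted effect of over 70% in size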
Details: purified P. pyralis luciferase, luminescence, 5 min; series mostly up to 58.6 µM
Outline: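 Direct inhibition of firefly luciferase enzyme (10 nM final, 50 mM Tris Acetate) assessed by luminescence within 5 minutes. Percent activity scaled between DMSO and PTC124 positive control, with concentration-effect curves classified by fit quality and response.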
For `O=c1cc(CO)occ1O`, the Potency was “inactive”. In the case of `CC(=O)Oc1c(C)c(C)c2c(c1C)CC[C@@](C)(CCC[C@H](C)CCC[C@H](C)CCCC(C)C)O2`, the Potency is reported as “inactive”. With `c1ccc2c(CC3=NCCN3)cccc2c1` the Potency was “inactive”. In the case of `O=Cc1ccccc1C=O`, the Potency is reported as “inactive”. In the case of `CCCCCCCCCCCCCCCCCCOCC(O)CO` (configuration not stated), the Potency is reported as “inactive”. For `CCOC(CN1CCN(CC(C)C(=O)c2ccccc2)CC1)c1ccccc1` (configuration not stated), the Potency was “inactive”. In the case of `CC(=O)Oc1ccc(C2(c3ccc(OC(C)=O)cc3)C(=O)Nc3ccccc32)cc1`, the Potency is reported as “inactive”. For `Cc1ccc2nc(N)[nH]c(=O)c2c1Sc1ccncc1`, the Potency was “inactive”. With `[O-][n+]1cccc(CO)c1` the Potency was “inactive”. With `CC[N+](CC)(CC)CCOc1ccc(/C=C/c2ccccc2)cc1` the Potency was “inactive”. In the case of `Cc1cc(O)cc2c1O[C@](C)(CCC[C@H](C)CCC[C@H](C)CCCC(C)C)CC2`, the Potency is reported as “inactive”.

Tested on: not listed separately
Assay: S16 Schwann cell viability assay (CellTiter-Glo assay) (AID 624031);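 further: cellular ATP luminescence as a viability measure; nearly all actives have a fitted effect of over 70% in size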
Details: S16 rat Schwann cells viability, 24 h; series mostly up to 57.5 µM
Outline: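 Luminescent ATP read-out (CellTiter-Glo) after 24 h compound exposure of native S16 rat Schwann cells at 37 °C. Signals were normalized between cell-free wells and DMSO-treated cells, set as 0% activity.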
In the case of `O=c1cc(CO)occ1O`, the Potency is reported as “inactive”. In the case of `CCCCCCCCCCCCCCCCCCOCC(O)CO` (configuration not stated), the Potency is reported as “inactive”. For `CC(=O)Oc1ccc(C2(c3ccc(OC(C)=O)cc3)C(=O)Nc3ccccc32)cc1`, the Potency was “inactive”. With `Cc1ccc2nc(N)[nH]c(=O)c2c1Sc1ccncc1` the Potency was “inactive”. For `Cc1cc(O)cc2c1O[C@](C)(CCC[C@H](C)CCC[C@H](C)CCCC(C)C)CC2`, the Potency was “inactive”.
